# Results reported in the supplement of paper PMC11732987, “Enantioselective OTUD7B fragment discovery through chemoproteomics screening and high-throughput optimisation” (Communications Chemistry, 2025).
# A number with no mark means an inactive call.
# Compound: CN(Cc1ccccc1)C(=O)CCl
# Test: log2 ratio of Biotin-Ahx-Ub-VS probe labelling (compound/DMSO); higher = less target engagement, active = hit call of the paper (q ≤ 0.05, log2 ratio ≤ -1)
# Conditions: compound concentration: 50uM; treatment time: 3 h
# Outline: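 For activity-based profiling, 495 µg portions of HEK293T lysate in Tris/CHAPS/IGEPAL buffer with protease inhibitors were treated in triplicate with compound at 50 or 200 µM or with DMSO for 3 h. A 1 h incubation with Biotin-Ahx-Ub-VS (0.5 µM final) followed, then NeutrAvidin enrichment, LysC and trypsin digestion and diaPASEF LC-MS/MS. The compound/DMSO base-two log ratios were averaged from median-normalised label-free quantities using an unpaired t-test. Proteins needed at least 2 unique peptides to be included.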
# UniProt Q14694, sequence (Q14694 whole entry): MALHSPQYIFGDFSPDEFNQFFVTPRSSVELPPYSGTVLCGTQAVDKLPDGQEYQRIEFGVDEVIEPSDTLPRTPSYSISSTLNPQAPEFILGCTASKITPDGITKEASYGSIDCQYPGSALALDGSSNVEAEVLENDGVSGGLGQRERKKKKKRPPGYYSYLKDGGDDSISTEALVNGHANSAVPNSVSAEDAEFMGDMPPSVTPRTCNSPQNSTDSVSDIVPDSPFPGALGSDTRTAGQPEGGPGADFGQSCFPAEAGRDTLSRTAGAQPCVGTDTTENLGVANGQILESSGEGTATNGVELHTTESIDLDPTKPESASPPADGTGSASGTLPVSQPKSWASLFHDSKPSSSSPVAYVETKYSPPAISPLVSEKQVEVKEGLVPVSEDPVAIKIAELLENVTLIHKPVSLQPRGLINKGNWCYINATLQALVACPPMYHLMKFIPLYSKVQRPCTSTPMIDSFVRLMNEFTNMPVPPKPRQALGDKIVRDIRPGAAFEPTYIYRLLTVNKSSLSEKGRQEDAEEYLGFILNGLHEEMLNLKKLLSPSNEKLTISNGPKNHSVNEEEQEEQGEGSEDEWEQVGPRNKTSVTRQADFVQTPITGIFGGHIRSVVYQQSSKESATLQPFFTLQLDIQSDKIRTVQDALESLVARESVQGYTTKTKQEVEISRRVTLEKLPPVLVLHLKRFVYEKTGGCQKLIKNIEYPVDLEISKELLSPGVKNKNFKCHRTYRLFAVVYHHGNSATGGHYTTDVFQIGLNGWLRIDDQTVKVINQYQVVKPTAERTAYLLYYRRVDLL
# UniProt Q9Y5K5, sequence (Q9Y5K5 whole entry): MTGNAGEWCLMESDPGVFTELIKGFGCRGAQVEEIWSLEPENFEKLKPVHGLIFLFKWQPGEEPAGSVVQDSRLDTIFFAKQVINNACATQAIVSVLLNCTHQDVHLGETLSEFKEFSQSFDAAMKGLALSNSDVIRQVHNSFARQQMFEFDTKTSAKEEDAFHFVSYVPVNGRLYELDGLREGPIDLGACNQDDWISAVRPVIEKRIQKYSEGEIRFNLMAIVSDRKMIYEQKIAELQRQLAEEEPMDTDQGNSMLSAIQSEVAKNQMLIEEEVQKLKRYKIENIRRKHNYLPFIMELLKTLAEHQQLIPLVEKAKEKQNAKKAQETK
# UniProt P51784, sequence (P51784 whole entry): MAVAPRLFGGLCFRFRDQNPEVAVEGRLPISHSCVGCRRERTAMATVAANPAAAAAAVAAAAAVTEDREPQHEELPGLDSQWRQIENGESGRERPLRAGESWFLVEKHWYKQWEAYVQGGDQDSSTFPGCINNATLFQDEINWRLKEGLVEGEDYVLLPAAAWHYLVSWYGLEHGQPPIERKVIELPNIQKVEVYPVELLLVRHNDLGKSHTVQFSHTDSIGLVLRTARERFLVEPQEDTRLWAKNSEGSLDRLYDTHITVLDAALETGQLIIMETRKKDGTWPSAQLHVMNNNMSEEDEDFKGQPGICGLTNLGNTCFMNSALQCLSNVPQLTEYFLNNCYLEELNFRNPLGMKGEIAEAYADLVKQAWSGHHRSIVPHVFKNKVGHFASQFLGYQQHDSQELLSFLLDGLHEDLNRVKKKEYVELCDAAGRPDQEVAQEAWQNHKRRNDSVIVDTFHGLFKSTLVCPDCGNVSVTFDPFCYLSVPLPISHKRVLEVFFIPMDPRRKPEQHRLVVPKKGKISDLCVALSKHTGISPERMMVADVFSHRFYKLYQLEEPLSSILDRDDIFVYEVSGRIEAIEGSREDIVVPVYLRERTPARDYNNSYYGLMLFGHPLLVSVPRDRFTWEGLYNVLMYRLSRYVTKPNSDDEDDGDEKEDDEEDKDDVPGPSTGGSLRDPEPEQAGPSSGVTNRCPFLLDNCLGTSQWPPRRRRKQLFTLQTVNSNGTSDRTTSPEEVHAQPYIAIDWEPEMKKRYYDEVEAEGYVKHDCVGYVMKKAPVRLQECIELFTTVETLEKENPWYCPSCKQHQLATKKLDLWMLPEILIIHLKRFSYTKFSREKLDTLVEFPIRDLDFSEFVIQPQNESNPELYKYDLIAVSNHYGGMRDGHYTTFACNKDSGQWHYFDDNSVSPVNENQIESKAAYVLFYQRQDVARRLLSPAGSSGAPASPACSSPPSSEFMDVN
# UniProt Q93009, sequence (Q93009 whole entry, looked up): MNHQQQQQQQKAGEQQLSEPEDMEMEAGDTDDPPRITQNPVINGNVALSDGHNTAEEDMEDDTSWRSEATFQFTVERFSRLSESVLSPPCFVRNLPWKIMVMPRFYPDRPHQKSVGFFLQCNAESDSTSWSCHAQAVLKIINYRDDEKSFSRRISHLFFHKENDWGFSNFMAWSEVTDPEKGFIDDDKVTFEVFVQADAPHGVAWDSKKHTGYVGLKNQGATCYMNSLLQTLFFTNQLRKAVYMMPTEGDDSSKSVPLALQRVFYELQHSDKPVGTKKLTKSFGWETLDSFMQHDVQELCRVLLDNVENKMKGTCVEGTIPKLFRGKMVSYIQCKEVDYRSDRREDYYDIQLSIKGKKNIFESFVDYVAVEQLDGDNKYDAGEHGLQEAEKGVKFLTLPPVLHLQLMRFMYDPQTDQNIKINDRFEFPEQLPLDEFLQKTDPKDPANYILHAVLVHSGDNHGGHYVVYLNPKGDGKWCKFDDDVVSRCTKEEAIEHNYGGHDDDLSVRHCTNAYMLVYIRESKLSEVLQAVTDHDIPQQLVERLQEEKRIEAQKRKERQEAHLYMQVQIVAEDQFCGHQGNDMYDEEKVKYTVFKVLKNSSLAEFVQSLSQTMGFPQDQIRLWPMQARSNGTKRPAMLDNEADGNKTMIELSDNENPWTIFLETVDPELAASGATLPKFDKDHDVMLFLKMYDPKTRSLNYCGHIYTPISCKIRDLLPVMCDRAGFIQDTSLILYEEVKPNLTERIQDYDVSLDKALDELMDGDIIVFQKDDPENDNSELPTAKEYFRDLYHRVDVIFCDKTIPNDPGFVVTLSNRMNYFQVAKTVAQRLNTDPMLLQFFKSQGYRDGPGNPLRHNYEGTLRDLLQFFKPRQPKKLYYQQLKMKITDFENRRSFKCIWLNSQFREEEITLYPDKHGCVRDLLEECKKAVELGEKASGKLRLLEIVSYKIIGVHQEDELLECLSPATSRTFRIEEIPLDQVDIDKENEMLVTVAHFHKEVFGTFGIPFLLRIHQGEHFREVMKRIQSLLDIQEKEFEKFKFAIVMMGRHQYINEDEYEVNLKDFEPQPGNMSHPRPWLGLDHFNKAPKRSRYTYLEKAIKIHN
# UniProt Q9Y5T5, sequence (Q9Y5T5 whole entry, looked up): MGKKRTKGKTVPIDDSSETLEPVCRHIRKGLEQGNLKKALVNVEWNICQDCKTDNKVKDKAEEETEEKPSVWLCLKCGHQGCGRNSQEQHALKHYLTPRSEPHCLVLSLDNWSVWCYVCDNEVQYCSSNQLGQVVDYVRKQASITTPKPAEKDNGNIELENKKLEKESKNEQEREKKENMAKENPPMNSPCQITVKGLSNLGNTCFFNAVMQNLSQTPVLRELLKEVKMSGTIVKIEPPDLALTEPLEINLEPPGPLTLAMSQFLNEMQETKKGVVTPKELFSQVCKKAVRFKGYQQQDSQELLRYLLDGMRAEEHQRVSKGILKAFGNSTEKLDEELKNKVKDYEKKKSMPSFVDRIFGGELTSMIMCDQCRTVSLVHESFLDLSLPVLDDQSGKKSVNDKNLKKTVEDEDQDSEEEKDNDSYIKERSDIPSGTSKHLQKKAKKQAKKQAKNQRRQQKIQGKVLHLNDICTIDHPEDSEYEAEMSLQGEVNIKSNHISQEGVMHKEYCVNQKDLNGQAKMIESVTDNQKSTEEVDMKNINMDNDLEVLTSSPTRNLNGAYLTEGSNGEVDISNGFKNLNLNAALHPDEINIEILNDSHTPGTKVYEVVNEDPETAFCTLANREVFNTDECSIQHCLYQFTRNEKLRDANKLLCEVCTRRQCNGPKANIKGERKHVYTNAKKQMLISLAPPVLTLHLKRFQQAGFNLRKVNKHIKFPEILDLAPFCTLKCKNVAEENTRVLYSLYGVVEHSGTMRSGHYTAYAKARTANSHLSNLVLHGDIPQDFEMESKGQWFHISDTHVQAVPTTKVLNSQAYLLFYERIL
# UniProt Q6GQQ9, sequence (Q6GQQ9 whole entry): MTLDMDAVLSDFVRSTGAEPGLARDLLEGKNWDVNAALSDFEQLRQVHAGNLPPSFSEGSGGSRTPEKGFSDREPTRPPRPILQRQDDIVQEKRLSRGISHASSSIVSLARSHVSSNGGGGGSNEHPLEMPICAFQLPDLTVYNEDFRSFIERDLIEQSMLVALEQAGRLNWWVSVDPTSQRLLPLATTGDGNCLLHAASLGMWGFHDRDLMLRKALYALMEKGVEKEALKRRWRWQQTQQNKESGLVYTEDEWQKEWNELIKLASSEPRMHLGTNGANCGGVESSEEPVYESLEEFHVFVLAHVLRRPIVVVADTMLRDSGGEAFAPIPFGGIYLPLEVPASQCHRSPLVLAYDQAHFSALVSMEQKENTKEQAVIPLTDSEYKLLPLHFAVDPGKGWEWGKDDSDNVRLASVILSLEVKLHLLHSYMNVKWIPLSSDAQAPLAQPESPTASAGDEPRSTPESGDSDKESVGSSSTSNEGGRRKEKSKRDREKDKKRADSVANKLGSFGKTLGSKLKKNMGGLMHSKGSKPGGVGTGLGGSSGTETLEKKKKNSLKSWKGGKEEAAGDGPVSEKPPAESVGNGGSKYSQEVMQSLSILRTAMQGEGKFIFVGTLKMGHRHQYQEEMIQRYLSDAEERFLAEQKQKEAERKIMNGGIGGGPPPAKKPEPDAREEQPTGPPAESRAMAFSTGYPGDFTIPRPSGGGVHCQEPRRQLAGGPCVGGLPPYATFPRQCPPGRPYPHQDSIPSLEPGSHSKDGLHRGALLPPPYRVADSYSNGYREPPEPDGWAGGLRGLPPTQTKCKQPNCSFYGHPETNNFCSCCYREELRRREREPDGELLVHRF
row,Target,log2 ratio of Biotin-Ahx-Ub-VS probe labelling
1,USP54 (UniProt Q70EL1),-0.885
2,UniProt Q5T2D3,-0.381
3,USP28 (UniProt Q96RU2),-0.195
4,UniProt Q70EL2,-0.191
5,USP22 (UniProt Q9UPT9),-0.208
6,OTUD6B (UniProt Q8N6M0),-0.257
7,EIF3F (UniProt O00303),0.12
8,USP36 (UniProt Q9P275),-0.167
9,USP16 (UniProt Q9Y5T5),-0.434
10,UCHL5 (UniProt Q9Y5K5),-0.356
11,OTUD7B (UniProt Q6GQQ9),-0.664
12,USP14 (UniProt P54578),-0.14
13,USP7 (UniProt Q93009),-0.517
14,USP34 (UniProt Q70CQ2),0.682
15,OTUB1 (UniProt Q96FW1),-0.0602
16,USP9X (UniProt Q93008),-0.193
17,COPS5 (UniProt Q92905),-0.103
18,USP10 (UniProt Q14694),-0.177
19,USP46 (UniProt P62068),-0.252
20,YOD1 (UniProt Q5VVQ6),-0.391
21,BAP1 (UniProt Q92560),-0.833
22,UniProt P51784,-0.135
23,USP25 (UniProt Q9UHP3),-0.138
24,UniProt Q9UGI0,-0.482

# Same assay, conditions: compound concentration: 200uM; treatment time: 3 h
row,Target,log2 ratio of Biotin-Ahx-Ub-VS probe labelling
1,USP54 (UniProt Q70EL1),-0.551
2,UniProt Q5T2D3,-0.198
3,USP28 (UniProt Q96RU2),-0.692
4,UniProt Q70EL2,-0.88
5,USP22 (UniProt Q9UPT9),-0.176
6,OTUD6B (UniProt Q8N6M0),-0.515
7,EIF3F (UniProt O00303),0.117
8,USP36 (UniProt Q9P275),-0.139
9,USP16 (UniProt Q9Y5T5),-0.669
10,UCHL5 (UniProt Q9Y5K5),-0.432
11,OTUD7B (UniProt Q6GQQ9),-1.45 (active)
12,USP14 (UniProt P54578),0.0709
13,USP7 (UniProt Q93009),-1.2 (active)
14,USP34 (UniProt Q70CQ2),-0.913
15,OTUB1 (UniProt Q96FW1),-0.159
16,USP9X (UniProt Q93008),-0.435
17,COPS5 (UniProt Q92905),0.0593
18,USP10 (UniProt Q14694),0.0371
19,USP46 (UniProt P62068),-1.01 (active)
20,YOD1 (UniProt Q5VVQ6),-0.259
21,BAP1 (UniProt Q92560),-2.17 (active)
22,UniProt P51784,-0.305
23,USP25 (UniProt Q9UHP3),-0.338
24,UniProt Q9UGI0,-0.697
